Assay outcomes (PubChem BioAssay)
LDHA inh – LDHA (human) enzyme inhibition; purified LDHA, NADH/diaphorase-resazurin fluorescence; hits give low values; activity change, % (values are at about 110 or 230 µM); 480,000 compounds, 0.15% hits; in the data active = activity change below about -30%; inconclusive = mostly about -25% to -30%;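 note: plate controls were DMSO wells for no effect and wells without enzyme for full effect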
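Resorufin fluorescence (ex540/em590), read at 0 and 20 min after diaphorase/resazurin addition, reports the NADH left after a 5 min room-temperature reaction of 2 nM human LDH5 with 0.06 mM NADH and 0.2 mM pyruvate.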
PTHR1 agonist – agonists of human PTHR1 parathyroid hormone receptor; Q03431; HEK293 GP2 PTHR1 cells, GloSensor cAMP luminescence, 1 h; Potency, µM (highest dose often 115 µM), for the others: top-dose activation, hits mostly activators; 410,000 compounds, 0.075% hits; AID 743266; note: potency is the fitted concentration of half-maximal effect; nearly all actives have a fitted effect of over 55% in size
Target sequence (Q03431 whole entry, looked up): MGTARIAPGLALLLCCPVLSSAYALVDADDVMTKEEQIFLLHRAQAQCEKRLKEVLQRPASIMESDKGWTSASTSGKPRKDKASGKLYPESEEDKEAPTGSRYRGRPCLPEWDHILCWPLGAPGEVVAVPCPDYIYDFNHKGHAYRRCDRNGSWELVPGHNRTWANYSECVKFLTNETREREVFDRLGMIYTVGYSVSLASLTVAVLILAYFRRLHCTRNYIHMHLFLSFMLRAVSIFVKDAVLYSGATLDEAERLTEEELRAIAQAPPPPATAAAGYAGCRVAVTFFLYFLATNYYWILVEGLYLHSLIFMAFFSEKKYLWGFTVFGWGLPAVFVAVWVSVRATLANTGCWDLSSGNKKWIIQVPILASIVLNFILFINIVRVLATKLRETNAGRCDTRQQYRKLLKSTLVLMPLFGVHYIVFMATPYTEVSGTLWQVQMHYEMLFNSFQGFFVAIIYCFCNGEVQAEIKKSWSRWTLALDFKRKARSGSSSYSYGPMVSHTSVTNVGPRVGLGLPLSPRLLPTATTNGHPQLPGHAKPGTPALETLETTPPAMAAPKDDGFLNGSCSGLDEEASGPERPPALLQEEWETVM
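HEK-293-derived GP2 cells expressing PTHR1 and a GloSensor cAMP reporter, 3,000/well, plated overnight, given luciferin plus IBMX (each 0.5 mM as added) for 1 h at 37 °C, then compound for 1 h at 37 °C. Luminescence was read after 15 min at room temperature.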
aSyn yeast inh – rescues yeast growth from alpha-synuclein toxicity | Yeast expressing alpha-synuclein, growth rescue, BacTiter-Glo, 24 h | Potency, µM (series often up to 46.1 µM), for inactives: at the highest dose growth rescue (activation), most hits filed as activators | 370,000 compounds, 0.14% hits | AID 652106; note: potency is the fitted concentration of half-maximal effect; % of control where 0% means no effect; nearly all actives have a fitted effect of over 65% in size
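Readout is rescue of growth in alpha-synuclein-expressing yeast, so inhibitors of toxicity appear as activators. Growth after 24 hr at 30 deg C in galactose medium is quantified by luminescence.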
FUS suppressor – FUS proteinopathy suppression in yeast. S. cerevisiae FUS-expressing, growth rescue, OD600, 24 h. Potency, µM (titrated, usually from 76.6 µM), hits mostly activators. 390,000 compounds, 0.24% hits;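 note: potency is the fitted concentration of half-maximal effect; plate controls were DMSO vehicle for no effect and reference control for full effect; nearly all actives have a fitted effect of over 55% in size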
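Galactose (2%) drives FUS expression in yeast precultured in raffinose; seeding density OD 0.005. Test compounds incubated 24hr at 30C and 99% humidity before absorbance at 600 nm was measured.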
Abeta rescue – compounds reversing amyloid beta toxicity in yeast; AID 1347071; 410,000 compounds, 0.063% hits; yeast expressing A-beta42, growth rescue, OD600, 48 h; response scale: 0% DMSO, 100% iron-clioquinol control; Potency, µM (titrated, usually from 46.1 µM), usual class: activators; note: potency is the fitted concentration of half-maximal effect; nearly all actives have a fitted effect of over 55% in size
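Yeast growth medium received pinned compounds, then yeast cells expressing toxic A-beta were added; plates incubated at 30 C for 48 hr. Growth read as absorbance at 600 nm, normalized to DMSO and equimolar FeCl3 plus clioquinol controls.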
TDP43 rescue – inhibitors of TDP-43 toxicity in yeast; Potency, µM (titrated, usually from 46.1 µM), without a hit: at the highest dose growth rescue (activation), actives largely listed as activators; 410,000 compounds, 1.8% hits; TDP-43 expressing yeast growth rescue, BacTiter-Glo, 24 h; note: potency is the fitted concentration of half-maximal effect; % of control where 0% means no effect; nearly all actives have a fitted effect of over 50% in size
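Galactose-induced TDP-43 yeast, OD600=0.02, compound pinned; 24 hr, 30 deg C; BacTiter-Glo luminescence for growth. Inhibitors of TDP-43 toxicity read as activators.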
* marks the source's active call; other numbers are inactive results; i = inactive; ? = inconclusive; · = no result shown; [ ] = remark or other dose. Only some compounds are listed: those with a hit (about 1.9% of all), similar ones and a draw of the others. Unless noted, calls come from the whole dose curve; as a rule, active = well fitted curve in the direction sought with a large enough effect; inconclusive = small, poorly fitted or top-dose-only effect, or another doubt; inactive = no such curve, though single readings can be large; an effect the other way counts as inactive or inconclusive.

SMILES | LDHA inh | PTHR1 agonist | aSyn yeast inh | FUS suppressor | Abeta rescue | TDP43 rescue
COc1ccccc1-c1oc2ccccc2c1C#CC(C)(C)O | -0.6 | -24.8% | 4.7% | i | i | 15.8µM*
Cc1cccc(-c2nc(CSc3nc(C)c(C)c(=O)[nH]3)c(C)o2)c1 | 6.0 | · | · | · | · | ·
Cc1cccc(NC(=O)CCn2nc(-c3ccccc3)c3ccccc3c2=O)c1 | 4.2 | -89.3% | · | ? | i | 20µM*
C=CCc1cccc(/C=N/NC(=O)c2ccccc2Br)c1O | -0.8 | -1.8% | ? | i | ? | 15.8µM*
COc1ccc(CCNC(=O)c2ccc3c(Cl)c4c(nc3c2)CCCC4)c(OC)c1 | -1.0 | -76.2% | · | i | i | 35.5µM*
CCOc1cc(/C=C2\COc3ccccc3C2=O)cc(Br)c1OCC(=O)N(C)C | 9.8 | -34.2% | ? | ? | i | 22.4µM*
O=C(O)c1ccc2oc(=O)n(Cc3ccccc3)c2c1 | 0.0 | i | · | i | i | 10.5%
O=C(NCCc1csc(-c2ccc(C(F)(F)F)cc2)n1)c1cccs1 | 6.0 | -35.6% | -13.8% | ? | i | 22.4µM*
CC(=O)Nc1ccc(-c2sc(Nc3cccc4ccccc34)n[n+]2-c2ccccc2)cc1 | 3.4 | -14.8% | 18.5% | 31.6µM* | i | -4.5%
O=C(Nc1c(-c2ccccc2)nc2ccccn12)c1cccc(F)c1 | -31.1* | 3.4% | 6.6% | i | i | -20.6%
COc1cc(/C=C/C(=O)OCC(=O)NCCC2=CCCCC2)cc(OC)c1OC | -2.3 | -45.5% | 14.4% | i | i | 35.5µM*
COc1ccc(-c2ccc(C(=O)Nc3ccc(OC)nc3)c3occc23)c(C)c1 | -0.5 | -87.7% | -18.8% | ? | i | 35.5µM*
O=C(CSc1nc2ccccc2n1Cc1cccc(F)c1)NCc1ccccc1 | -12.1 | -2.7% | · | i | i | 22.4µM*
NC(N)=Nc1nc(-c2ccc3ccccc3c2)cs1 | 4.9 | · | · | · | · | ·
Cn1ccc2c(-c3ccc(C(C)(C)C)cc3)cc3c(c21)C1CCC3O1 (stereo not given) | 3.9 | i | 14.9% | i | i | 15.3%
O=C1CCCC[C@@H](O)[C@H](O)C[C@H](c2ccccc2)O1 | 2.9 | 16.1% | -5.8% | i | i | 5.2%
O=C(CCc1ccccc1Cl)NC1CCN(C2CC2)C1 (stereo not given) | -5.3 | · | · | · | · | ·
COCCNc1cc(N)c([N+](=O)[O-])cc1[N+](=O)[O-] | 3.7 | i | 4.7% | i | i | 11.2µM*
O=C(O)c1ccccc1NC(=O)N1c2ccccc2Sc2ccccc21 | 1.1 | -23.0% | · | i | i | 20µM*
O=C(Nc1nc(-c2ccco2)cs1)c1ccccc1 | -0.2 | -47.9% | -51.0% | i | i | 12.6µM*
CC(C)c1ccc(-n2ccc3nc(N4CCOCC4)ncc3c2=O)cc1 | -8.0 | · | · | · | · | ·
Oc1ccc(N=Nc2ccc3c(c2)OCCO3)c2cccnc12 | 16.8 | -27.9% | 20µM* | i | ? | ?
Cc1ccc(Cl)cc1-n1ncc2c(NCc3ccc(F)cc3)ncnc21 | -9.0 | -28.5% | · | i | i | 20µM*
CC(=O)c1ccc(Sc2ccccc2)c([N+](=O)[O-])c1 | -1.7 | -19.5% | 1.3% | i | i | 11.2µM*
Cc1cc(C)n(-c2nc3c(c(=O)n(CCN4CCOCC4)c(=O)n3C)n2CCC(C)C)n1 | -0.4 | · | · | · | · | ·
SMILES | LDHA inh | PTHR1 agonist | aSyn yeast inh | FUS suppressor | Abeta rescue | TDP43 rescue
O=C(Cc1n[nH]c(=O)c2ccccc12)NCc1ccccc1CN1CCCC1 | 4.8 | · | · | · | · | ·
Cc1ccc(NC(=S)c2ccccc2)cc1 | -11.7 | -13.9% | -2.1% | i | i | 11.2µM*
Nc1ccc(C(=O)Nc2ccc3cc(S(=O)(=O)O)ccc3c2)cc1 | -5.5 | i | 6.5% | i | i | 0.3%
O=C(CSc1ccc(-c2ccccn2)nn1)N1CCCc2ccccc21 | -9.4 | -11.1% | 6.4% | i | i | 19.1%
Cc1ccc(CNS(=O)(=O)c2cc(-c3cc(C)no3)ccc2C)cc1 | -0.5 | · | · | · | · | ·
Cc1nn(-c2ccccn2)c2c1-c1nc(N)sc1CC2 | 24.1 | · | 12.6µM* | · | · | ·
Cc1ccccc1CC(C)Nc1ccc(C#N)cn1 (stereo not given) | 12.4 | · | · | · | · | ·
Cn1ccnc1SCC(=O)NC(C)(C#N)C1CC1 (stereo not given) | -14.9 | · | · | · | · | ·
CC(=O)c1sc(Nc2cc(C)ccc2C)nc1C | 3.5 | · | · | · | · | ·
CN(CC(=O)Nc1cccc(F)c1)C(=O)/C=C/c1ccc(Br)s1 | -4.2 | -1.4% | 0.1% | i | i | -17.7%
CC(=O)Nc1ccc(C(=O)N2CCCCC2c2cc(C(=O)Nc3cccc4c3CCCC4)no2)cc1 (stereo not given) | -3.1 | i | 16.0% | ? | i | ?
CN1CCCN(Cc2ccccc2C(F)(F)F)CC1 | -33.9* | i | 0.2% | i | i | -33.9%
O=C(Nc1ccccc1Cl)c1ccc(-c2ccccc2)cc1 | -3.4 | · | · | · | · | ·
CC(C)OC(=O)NCCOC(=O)Nc1ccc(Cl)c(Cl)c1 | 0.2 | -19.5% | 9.3% | i | i | 11.2µM*
O=C(NCc1ccc(Cn2cncn2)cc1)c1ccccc1F | 1.1 | · | · | · | · | ·
CCOC(=O)c1ccc2oc(=O)n(Cc3ccccc3)c2c1 | 1.5 | -17.4% | · | i | i | 7.94µM*
CCSc1nc2n(n1)C(c1ccc(O)c(OC)c1)C1=C(CC(C)(C)CC1=O)N2 (stereo not given) | 4.1 | · | · | · | · | ·
CN(C)CCNc1oc(-c2ccc(S(=O)(=O)N3CCCCCC3)cc2)nc1C#N | 4.0 | · | · | · | · | ·
COc1ccc2c(c1)C1=NN(/C(C)=C/C(C)=O)C(c3ccc(F)cc3)C1CC2 (stereo not given) | 37.9 | -70.0% | 6.7% | · | i | 22.4µM*
